Only some compounds are listed: those with a hit (about 4% of all), similar ones and a draw of the others.
tim10-1 inh: inhibits growth of tim10-1 mutant yeast; S. cerevisiae tim10-1 ts strain growth, BacTiter-Glo, 24 h; inhibition, % at 20 µM; 330,000 tested, 2.2% active;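 active = inhibition of at least 40%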;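 also: mutant grown at 25 °C; 0% = DMSO wells with yeast and 100% = wells holding no yeast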
NALP1 yeast inh: NALP1 inhibition | 280,000 tested, 0.61% active | S. cerevisiae NALP1/ASC/caspase-1 growth, X-gal OD620, 72 h | inhibition, % at 10 µM | AID 2071; in the data active = inhibition mostly above about 24%, no sharp cut-off; inactive = mostly below about 32%
TIM10 inh: growth inhibitors of TIM10 yeast strain | inhibition, % at 10 µM | S. cerevisiae TIM10 strain growth, BacTiter-Glo luminescence, 24 h | 330,000 tested, 1.4% active | AID 463195;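 active = inhibition of 40% or more at the single tested concentration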;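 also: wild-type TIM10 isogenic control strain grown at permissive 25 °C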
NALP3 yeast inh: blocks the NALP3 inflammasome reconstituted in yeast; Yeast reconstituted NLRP3/ASC/caspase-1, beta-gal luminescence, 24 h; inhibition, % at 10 µM; 330,000 tested, 0.39% active; AID 2825;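 active = inhibition of 50% or more; inactive = inhibition below 50%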;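 also: plate controls were induced DMSO wells for no effect and uninduced yeast grown without galactose for full effect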
tim23-1 inh: inhibits growth of tim23-1 mutant yeast | S. cerevisiae tim23-1 growth, BacTiter-Glo luminescence, 24 h | AID 463212 | inhibition, % at 20 µM | 330,000 tested, 1.3% active;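 active = growth inhibition of the mutant yeast at or above 50%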;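 also: temperature-sensitive mutant grown at 25 °C; plate controls were DMSO-treated mutant yeast for no effect and medium wells lacking yeast for full effect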
tim23-1 confirm: tim23-1 yeast growth inhibition, confirmed | 4,400 tested, 83% active | S. cerevisiae tim23-1 growth, BacTiter-Glo luminescence, 24 h | inhibition, % at 20 µM | shares compounds with tim23-1 inh;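 active = inhibition above about 39% in either of two replicate wells at 20 µM, limit read from the data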;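 also: temperature-sensitive tim23-1 mutant grown at 25 °C; 0% = DMSO wells with yeast and 100% = medium wells without yeast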
The depositor's hits bear a star; / = no result shown.

SMILES | tim10-1 inh | NALP1 yeast inh | TIM10 inh | NALP3 yeast inh | tim23-1 inh | tim23-1 confirm
CC(C)(C)c1nc(NCc2ccc3c(c2)OCO3)c2nnn(Cc3ccccc3Cl)c2n1 | -1 | -33 | 0 | 2 | -8 | /
CCn1c(O)c(C=Nc2ccc(S(N)(=O)=O)cc2)c(=O)n(CC)c1=S | 10 | 12 | 2 | 7 | 10 | /
Cc1ccc(S(=O)(=O)Oc2ccccc2C=C2C(=O)N(C)C(=O)N(C)C2=O)cc1 | 33 | 7 | 38 | 2 | 73* | 75*
N#CC12CNCC1CN=N2 (stereo not drawn) | / | 16 | / | / | / | /
CN1C(=O)C(=Cc2ccccc2OCc2ccc(Cl)cc2)C(=O)N(C)C1=O | 18 | 44* | 24 | 36 | 67* | 80*

Compound activity (PubChem)
